PubChem BioAssay AID1778 (Sanford-Burnham Center for Chemical Genomics, 2009)
In all, about 290,000 compounds went through this assay and about 260 (0.09%) were called active. Rule as the data show it: active = inhibition above about 50%; inactive = the rest. Many of the other results were omitted from the sample, so actives are more common in it than they were. Results with a measured potency or affinity are listed apart.

Biological target: Kappa-type opioid receptor (Homo sapiens) (UniProt P41145)
Sequence (P41145 whole entry, looked up): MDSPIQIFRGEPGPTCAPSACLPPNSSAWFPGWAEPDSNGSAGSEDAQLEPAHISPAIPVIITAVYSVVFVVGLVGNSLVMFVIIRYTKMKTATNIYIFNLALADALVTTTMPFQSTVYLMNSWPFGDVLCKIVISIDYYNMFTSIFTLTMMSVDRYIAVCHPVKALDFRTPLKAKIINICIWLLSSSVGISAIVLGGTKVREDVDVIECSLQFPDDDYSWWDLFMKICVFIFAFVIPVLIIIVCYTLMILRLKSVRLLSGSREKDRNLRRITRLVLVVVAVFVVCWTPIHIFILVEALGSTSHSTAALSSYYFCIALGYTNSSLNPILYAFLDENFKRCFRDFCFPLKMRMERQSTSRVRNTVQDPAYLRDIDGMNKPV
Assay: KOR antagonists, beta-arrestin recruitment, cell-based, luminescence, uHTS (AID 1778)
Conditions: antagonist mode, active compounds read high; at 10 µM unless noted

SMILES	inhibition
COc1ccc(-c2cc(C(=O)N/N=C/c3cccnc3)c3cc(C)cc(C)c3n2)cc1	1.8% (inactive)
O=C1CN(C(=O)COC(=O)CCNS(=O)(=O)c2ccc(Cl)cc2)c2ccccc2N1	-18.1% (inactive)
Cc1ccccc1N(C(=O)c1snc(C(N)=O)c1N)C(C(=O)NCc1ccccc1)c1ccc(O)cc1 (stereo not given)	-9.4% (inactive)
FC(F)(F)c1cnc(N2CCCN(C(=S)Nc3ccccc3)CC2)c(Cl)c1	-20.9% (inactive)
COC(=O)c1cccc(-n2c(=O)n(Cc3ccccc3)c(=O)c3[nH]cnc32)c1C	23.8% (inactive)
Cc1ccc(NC(=O)c2nc(S(=O)(=O)Cc3ccccc3)ncc2Cl)cc1	14% (inactive)
COC(=O)c1sccc1S(=O)(=O)Nc1ccc(Cl)cc1	23.4% (inactive)
Cc1ccc(S(=O)(=O)NN)c(C)c1N1CCCC1=O	24.2% (inactive)
O=C(Nc1nc(-c2ccccn2)cs1)c1cc(Cl)ccc1[N+](=O)[O-]	86.8% (active)
CC(C)c1nc2sc3c(c2c(=O)n1N)CC(C)(C)OC3	13% (inactive)
Cn1c(CCNC(=O)c2ccccc2)nc2cc(NC(=O)C3CCCCC3)ccc21	1.3% (inactive)
O=C(Cn1cnc2c(cnn2-c2ccccc2)c1=O)N1CCCc2ccccc21	-16.3% (inactive)
Cc1ccccc1NC(=O)COC(=O)c1ccc(S(C)(=O)=O)c([N+](=O)[O-])c1	53.9% [at 20 µM] (active)
CNC(=S)N1N=C(c2ccc(C)cc2)CC1c1ccc(N(C)C)cc1 (stereo not given)	7.7% (inactive)
COc1ccc(C(=O)/C=C/C(=O)N(Cc2ccccc2)C(C(=O)NC2CCCCC2)c2ccncc2)c(O)c1 (stereo not given)	9.1% (inactive)
Cc1onc(-c2ccccc2)c1C(=O)N=C(N)c1ccc(C(F)(F)F)cc1	19.1% (inactive)
O=C(O)/C(=C/c1ccco1)c1ccccc1	-9.6% (inactive)
C/C(=N/NC(=O)CNC(=O)c1ccccn1)c1ccc([N+](=O)[O-])cc1	6.2% (inactive)
Cc1ccc(NC(=O)C2CCN(S(=O)(=O)c3ccc4c(c3)NC(=O)C(C)S4)CC2)c(C)c1 (stereo not given)	11.1% (inactive)
O=C(C#Cc1ccccc1)c1cccc([N+](=O)[O-])c1	-9.6% (inactive)
CC1=NN(c2ccccc2)C(=O)/C1=C/N(C)C	3.4% (inactive)
O=C(CSc1nnc2c(Cl)cc(C(F)(F)F)cn12)N(Cc1ccccc1)Cc1ccccc1	1% (inactive)
CCN(CC)CC#Cc1ccc(C)cc1	-6.4% (inactive)

SMILES	inhibition
Cc1c(NCc2cc(Cl)cc(Cl)c2O)c(=O)n(-c2ccccc2)n1C	22.8% (inactive)
O=C(Cn1ncc2ccccc21)N1CCc2ccccc21	1.2% (inactive)
CCN(CC)S(=O)(=O)c1ccc(C(=O)NCC(=O)N/N=C/c2ccccc2OC)cc1	-11.7% (inactive)
CCCCN1C(=O)C2(OCCCO2)c2cccc(C)c21	-40.4% [at 20 µM] (inactive)
O=C(CSc1nnc(NC(=O)c2ccc(F)cc2)s1)NCc1ccco1	22.3% (inactive)
Cc1cc(C(c2ccc(C)o2)c2ccc(C)o2)c(O)c([N+](=O)[O-])c1	-22.8% (inactive)
Cc1c(C(=O)Nc2ccc3c(c2)OCO3)oc2ccccc12	-1.2% (inactive)
Cc1ccccc1CN(C)C(=O)CNC(=O)c1ccc2ccccc2c1	-14.6% (inactive)
Cc1ccc(N2CCCn3c2nc2c3c(=O)n(CCN3CCOCC3)c(=O)n2C)cc1	-16.1% (inactive)
O=C1COc2ccc(S(=O)(=O)NCc3ccc(Cl)cc3)cc2N1	-23.4% (inactive)
CC1=CC(=Nc2c(C)n(C)n(-c3ccccc3)c2=O)C=CC1=O	35.7% (inactive)
COc1cc(/C=C/c2ccc3c(Br)cc(Br)c(O)c3n2)ccc1O	57.8% (active)
Cc1c(C(=O)O)[nH]c2c1C(=O)CC(c1ccccc1)C2 (stereo not given)	-26.9% (inactive)
COc1ccc(C(=O)CSc2ncn[nH]2)cc1OC	16.2% (inactive)
Cc1cccc(C(=O)c2ccccc2C(=O)O)c1	19.6% (inactive)
Nc1n[nH]c2cc(=O)n(-c3ccc(Cl)cc3)nc12	-68.5% [at 20 µM] (inactive)
COc1ccccc1N1CCN(Cc2ccc(O)c3ncccc23)CC1	-12.2% (inactive)
CCCCN(C)CC(O)Cn1cc(/C=C/C(=O)c2cccs2)c2ccccc21 (stereo not given)	19.9% (inactive)
O=[N+]([O-])c1c(NCCCO)cc(Sc2nc3ccccc3s2)c2nonc12	42.1% (inactive)
CN(C)CC(CCCCC(CN(C)C)C(=O)c1ccccc1)C(=O)c1ccccc1 (stereo not given)	12.5% (inactive)
Oc1ccc2ccccc2c1/C=N/c1nccs1	-15.8% (inactive)
O=C1OC(c2cccs2)=N/C1=C\c1ccc(-c2cccc(Cl)c2)o1	-15.5% (inactive)
O=C(N/N=C/c1cc2cc3c(cc2nc1Cl)OCO3)c1ccncc1	-14.5% (inactive)

SMILES	inhibition
CCS(=O)(=O)c1ccc(OC)c(N=Nc2ccc(O)c3ncccc23)c1	1.8% (inactive)
Oc1ccc(N=Nc2ccc3c(c2)OCCO3)c2cccnc12	68.5% (active)
COc1ccc(CNC(=O)C2CCC(=O)N(CCCN3CCCC3=O)C2)c(OC)c1 (stereo not given)	-21.5% (inactive)
Oc1[nH]c2ccc(Br)cc2c1N=NC(=S)N1CCOCC1	49.6% (inactive)
COc1ccc(CC(=O)Nc2ccc(C(C)=O)cc2)cc1	-81.9% [at 20 µM] (inactive)
COc1cc(/C=C2\SC(=S)N(NC(=O)c3ccc(O)cc3)C2=O)ccc1O	47.2% (inactive)
Cc1cc(C(=O)Nc2nc(-c3ccccn3)cs2)ccc1[N+](=O)[O-]	22.6% (inactive)
Cc1ccn2c(CNCCCn3cccn3)c(C(=O)N3CCCCCC3)nc2c1	13.8% [at 20 µM] (inactive)
CCOc1ccc(C(=O)NC2CC3CCCC(C2)N3CC(C)C)cc1 (stereo not given)	-39% (inactive)
CCn1c(CNC(=O)c2ccco2)nnc1SCC(=O)Nc1cc(C(F)(F)F)ccc1Cl	1.4% (inactive)
CCOc1ccc(NC(=O)N2CC=C(n3c(=O)[nH]c4ccccc43)CC2)cc1	35.6% (inactive)
COc1ccc(NC(=O)c2ccc(CN(c3cc(Cl)ccc3C)S(=O)(=O)c3ccccc3)cc2)cc1OC	-2.5% (inactive)
CCc1nn(CC(=O)NCCCN(C)Cc2ccccc2)c(=O)c2cc3sc(C)cc3n12	1.9% (inactive)
c1coc(CN=C2NC(=NCc3ccco3)c3ccccc32)c1	-31.2% (inactive)
COCc1cc(=O)[nH]c(Nc2nc3ccccc3o2)n1	14.7% (inactive)
Cc1nn(C)cc1S(=O)(=O)Nc1ccc(F)c(F)c1	9% (inactive)
O=C(Nc1nnc(C2=COCCO2)o1)c1cccc(C(F)(F)F)c1	16% (inactive)
O=C(CC1C(=O)NCCN1Cc1cccc(Oc2ccccc2)c1)NCCCn1cccn1 (stereo not given)	-2.5% (inactive)
O=C(NCc1ccccc1Cl)c1cc(=O)[nH]c2ccccc12	4.5% (inactive)
CCCc1nc2sc3c(=O)n(N)cnc3c2c2c1CCCC2	-14.5% (inactive)
CCN1C(=O)c2ccccc2S(=O)(=O)c2ccc(C(=O)N3CCOCC3)cc21	16.4% (inactive)
O=C(NC1(C(F)(F)F)OCCO1)c1ccc(F)cc1	-28.6% [at 20 µM] (inactive)
O=c1[nH]c(-c2ccccn2)nc2ccccc12	13.8% (inactive)

SMILES	inhibition
COc1cc(/C=C/c2ccc3cccc(O)c3n2)cc(Br)c1OC	-20% (inactive)
COc1ccc2nc(N3C(=O)CNC3=S)sc2c1	59.9% (inactive)
Cc1ccccc1-c1nc(CS(=O)(=O)CC(=O)N2CCOCC2)c(C)o1	-6% (inactive)
C/C(=N\NC(=O)COc1ccccc1-c1ccccc1)c1ccccn1	99% (active)
Cc1nc(Cl)c(C(=O)NCc2ccccc2)c(C)c1[N+](=O)[O-]	13.7% (inactive)
CCOc1cc(/C=N/NC(=O)C(=O)NCCCOC(C)C)cc(Br)c1O	4.9% (inactive)
O=C(Nc1ccc(S(=O)(=O)Nc2ncccn2)cc1)c1ccc(S(=O)(=O)N2CCCC2)cc1	34.1% (inactive)
Cc1ccc2nc(N3C(=O)CNC3=S)sc2c1	45.5% (inactive)
COc1cccc(N2C(=O)C3C(C2=O)C3(c2ccccc2)c2ccccc2)c1 (stereo not given)	-3.2% (inactive)
CCCCN1C(=O)/C(=C/C=C2\N(C)c3ccccc3C2(C)C)SC1=S	6.8% (inactive)
CC1=NN(c2ccccc2)C(=O)/C1=C\C=C\c1ccccc1	-34.7% (inactive)
Oc1c(C(c2ccccn2)N2CCCCC2)cc(Cl)c2cccnc12 (stereo not given)	-6.4% (inactive)
O=C(C(Sc1ccccc1)c1ccc(Br)cc1)N1CCOCC1 (stereo not given)	20.5% (inactive)
Cc1nc2c(-c3ccc(Cl)cc3)c(C)[nH]n2c(=O)c1Cc1ccccc1	51% (active)
COCCSc1nnc(NC(=O)CSc2ccccc2)s1	-18.1% (inactive)
COc1ccc(N2CCN(C(=O)c3cc4c(=O)n(Cc5ccccc5)ccc4nc3C)CC2)cc1	-13.1% (inactive)
CC(C)[C@H](NC(=O)[C@@H]1Cc2ccccc2CN1)C(=O)Nc1ccc2c(c1)OCCO2	-1.1% (inactive)
C#CCOCCOCCOCCNc1nc(N2CCN(C(=O)[C@H](C)n3cc(CCCN=C(N)N)nn3)CC2)nc(N2CCN(C(=O)[C@H](CCCCN)n3cc(CCCC)nn3)CC2)n1	-17.1% (inactive)
O=C(COc1ccccc1)Nc1nnc(S(=O)(=O)N2CCCC2)s1	-9.4% (inactive)
CCOC(=O)Cc1[nH]nc2c1C(Cc1ccccc1)C(C#N)=C(N)O2 (stereo not given)	-4.1% (inactive)
CCOC(=O)c1cnn(-c2nc(SC)nc3sc4c(c23)CCCC4)c1N	5.6% (inactive)
